Source: PubChem BioAssay AID430 (Sanford-Burnham Center for Chemical Genomics, 2006)
Hit rate of the full screen: of about 63,000 compounds, about 1,100 (1.7%) were called active. Cut-off read from the data, not from the text of the source: active = cytotoxicity above about 50%; inactive = the rest. This excerpt belongs to a sample that is enriched for actives. Measured potencies and affinities stand elsewhere.

Assay: cytotoxicity in HPDE-C7 cells, cell-based, fluorescence, HTS (AID 430);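 note: cells exposed to compound for 48 hours before viability readout; 0% = vehicle and 100% = reference cytotoxic drug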
Conditions: HPDE-C7 pancreatic duct cells viability, at 10 µM, hits give high values

SMILES | cytotoxicity
CC1=CC(c2ccccc2)n2nc(N3C(=O)c4ccccc4C3=O)nc2N1 (stereo not drawn) | -0.7% (inactive)
N#CC1=C(N)NC(SCC(=O)O)=C(C#N)C12CCCC2 | 4.9% (inactive)
COc1cccc2sc(NC(=O)c3ccc(S(=O)(=O)N4CCOCC4)cc3)nc12 | 2.8% (inactive)
CCN1CCN(c2nc(-c3cccnc3)nc3ccccc23)CC1 | -27.8% (inactive)
COc1cccc2[nH]c3c(N4CCN(Cc5ccc6c(c5)OCO6)CC4)ncnc3c12 | 47.6% (inactive)
O=C(CSCCSCC(=O)c1ccco1)c1ccco1 | 10.6% (inactive)
COc1cccc2sc(N(C)c3ccccc3)nc12 | -14% (inactive)
COc1ccccc1NC(=O)CN1CCN(Cc2ccccc2)CC1 | 3% (inactive)
COc1ccc(CNc2oc(COc3ccccc3)nc2C#N)cc1 | 0.5% (inactive)
CC(=O)N(CC(=O)Nc1nn(-c2ccccc2)nc1C(N)=O)Cc1ccccc1 | -8.2% (inactive)
O=C(NC1CCCCC1)c1ccc(CS(=O)(=O)Cc2ccccc2F)o1 | -6.3% (inactive)
COc1ccc(CNC(=O)C2CCCN2S(=O)(=O)c2ccccc2)cc1 (stereo not drawn) | -10.6% (inactive)
Cc1ccc(OC(=O)CCC(=O)N2CCc3ccccc32)cc1 | 4% (inactive)
CC(C)(O)c1cc(=O)sc2nc3ccccc3n12 | -13.4% (inactive)
COc1ccc(N2CC(C(=O)NCCCN3CCOCC3)CC2=O)cc1 (stereo not drawn) | 3.4% (inactive)
CC(C)(C)Nc1cccccc1=O | -8% (inactive)
Cc1c(C(=O)OCCOC(C)C)[nH]c2c1C(=O)CC(c1ccco1)C2 (stereo not drawn) | 59.9% (active)
CCOC(=O)N1CCN(C(=O)CSc2nnc(COc3ccc(Cl)cc3)o2)CC1 | -20.5% (inactive)
CCOC(=O)N1CCC(NC(=O)CC(NS(=O)(=O)c2ccc(Cl)cc2)c2ccco2)CC1 (stereo not drawn) | -6.1% (inactive)
Cc1c(Cl)cccc1Nc1ccccc1C(=O)O | -3.4% (inactive)
CCCCNC(=O)c1sc(=S)n2c1[nH]c(=O)c1ccccc12 | 70.3% (active)
COc1ccc(OC)c(Nc2nc(-c3sc(C)nc3C)cs2)c1 | 7.9% (inactive)
CCN(CC)S(=O)(=O)c1ccc(NC(=O)COc2c(OC)cccc2OC)cc1 | -2.7% (inactive)
CCOC(=O)C(C)Oc1cccc2c(=O)n(CC(=O)N3CCc4ccccc43)ccc12 (stereo not drawn) | -7.3% (inactive)
COC(=O)C1=C(C)N(C)C(=O)NC1c1cc(Cl)cc(Cl)c1OC (stereo not drawn) | 1.6% (inactive)

SMILES | cytotoxicity
Cc1nc2sc(C(c3cccs3)N3CCC(C(N)=O)CC3)c(O)n2n1 (stereo not drawn) | -20.4% (inactive)
COc1ccc(C(=O)N2CCN(c3cccc(Cl)c3)CC2)c(OC)c1 | 44.1% (inactive)
CCCn1c(SCC(=O)Nc2nnc(CC)s2)nnc1-c1ccco1 | -5% (inactive)
COc1ccc(CNc2oc(-c3ccccc3)nc2C#N)cc1 | 5.7% (inactive)
CCC(C(=O)NC1CCCC1)N(C(=O)Cn1nnc(-c2ccc(OC)c(OC)c2)n1)C1CCCCC1 (stereo not drawn) | -12.1% (inactive)
CCOC(=O)N1CCN(c2c(N3CCc4ccccc4C3)c(=O)c2=O)CC1 | -10.2% (inactive)
O=S(=O)(c1ccc(Cl)cc1)N1CCSC1c1ccco1 (stereo not drawn) | 8.1% (inactive)
O=C(Nc1cccc2ccccc12)N1CCN(c2ccccc2)CC1 | 15.2% (inactive)
CCN(CC)S(=O)(=O)c1ccc2c(c1)nc(SCC(=O)NC1CC1)n2-c1ccccc1OC | 3.8% (inactive)
COc1ccc(CCn2c(N)c(C(=O)NCc3ccco3)c3nc4ccccc4nc32)cc1OC | 32.4% (inactive)
CCN(CC)CCNC(=O)c1c(C)oc2cc(Br)c(OC)cc12 | 1.8% (inactive)
c1ccc2c(c1)[nH]c1c(N3CCCC3)ncnc12 | 0% (inactive)
COCC(C)NC(=O)c1cc(-c2ccc(OC)c(OC)c2)on1 (stereo not drawn) | -3% (inactive)
O=C(CCc1nc2ccccc2c(=O)[nH]1)OCc1nnc(-c2ccccc2)o1 | 8.5% (inactive)
O=C(c1ccc2ccccc2c1)N1CCN(c2ccccc2)CC1 | -4.8% (inactive)
COc1cccc(C(=O)Nc2nnc(-c3ccc(F)cc3)o2)c1 | 31% (inactive)
CNc1cc(C)nc(-n2nc(C)cc2C)n1 | -0.2% (inactive)
O=C(CSc1ncnc2sc3c(c12)CCCCC3)NCc1ccco1 | -22.5% (inactive)
COc1ccc(-n2nnnc2S(=O)(=O)Cc2ccc(C(=O)O)cc2)cc1 | 4.8% (inactive)
CCSC1=C(C#N)C2(CCCC2)C(C#N)=C(N)N1 | -1.6% (inactive)
C=C(c1ccc(O)cc1)c1ccc(O)cc1 | -12.8% (inactive)
Cc1nc(-c2ccccc2)cc(N2CCCC2)n1 | -14.7% (inactive)
N#Cc1nc(-c2ccc(F)cc2)oc1NCc1ccccc1 | -17.1% (inactive)
COc1cc(NS(=O)(=O)c2cc(C)ccc2OC)c(OC)cc1Cl | -0.5% (inactive)
CC(C)Oc1ccccc1C1CC(=O)Nc2cc3c(cc21)OCO3 (stereo not drawn) | 39.1% (inactive)

SMILES | cytotoxicity
CC(=O)C1=C(C)N=c2s/c(=C/c3ccc4c(c3)OCO4)c(=O)n2C1c1ccc(N(C)C)cc1 (stereo not drawn) | -3.5% (inactive)
Cc1cc(-c2ccccc2)c2c3c(cn2n1)c(=O)n(C)c(=O)n3C | 2.6% (inactive)
CC(=NCC1CCCO1)C1=C(O)CC(C)(C)CC1=O (stereo not drawn) | -12.6% (inactive)
CCOC(=O)N1CCN(S(=O)(=O)c2ccc(C(=O)Nc3ccc(F)cc3F)cc2)CC1 | 58% (active)
COc1ccc(CCn2nnnc2C(CC(C)C)N2CCC(C(N)=O)CC2)cc1OC (stereo not drawn) | -10.9% (inactive)
Cc1oc(-c2cccc(Cl)c2)nc1CN1CCC(C(=O)N2CCN(c3ccccn3)CC2)CC1 | 15.5% (inactive)
CCCC(=O)NC(c1ccco1)c1cc(Cl)c2cccnc2c1O (stereo not drawn) | 59.7% (active)
COCCCN1C(=O)c2[nH]nc(-c3ccccc3O)c2C1c1cccc(Cl)c1 (stereo not drawn) | 13.3% (inactive)
COc1cc(S(=O)(=O)Nc2cccnc2)ccc1F | -3.6% (inactive)
Cn1cccc1Cc1nnc(SCC(=O)Nc2ccc(F)cc2)n1-c1ccc(F)cc1 | -3.8% (inactive)
CCOC(=O)c1sc(NCCNc2nc(C)c(C(=O)OCC)s2)nc1C | -1.3% (inactive)
CC(=O)Nc1cccc(-c2nc3ccc(NC(C)=O)cc3[nH]2)c1 | 9.5% (inactive)
CC(C)N(Cc1ccccc1)S(=O)(=O)N(C)C | -7.9% (inactive)
CC(=O)Nc1cc(C(F)(F)F)ccc1N1CCOCC1 | 14.9% (inactive)
CC(NC(=O)Nc1nccs1)(C(F)(F)F)C(F)(F)F | -4.1% (inactive)
COc1ccccc1NC(=O)c1cc2n(n1)C(C(F)(F)F)CC(c1ccc3c(c1)OCO3)N2 (stereo not drawn) | 38.9% (inactive)
CCn1c(=O)cc(OCC(=O)NCc2ccco2)c2ccccc21 | 5.8% (inactive)
O=C(Nc1cc(C(F)(F)F)ccc1N1CCOCC1)c1ccco1 | 1.1% (inactive)
O=C(CSc1nnc(-c2ccco2)o1)NC(=O)C1COc2ccccc2O1 (stereo not drawn) | -12.2% (inactive)
O=C(Nc1ccc(N2CCOCC2)c(Cl)c1)c1c(F)c(F)c(F)c(F)c1F | 54.5% (active)
O=S(=O)(c1ccc2ccccc2c1)N1CCCCC1 | -5.5% (inactive)
Cc1ccc(Cl)cc1NC(=O)Cn1cccc1 | -2.6% (inactive)
CC1(C)Cc2c(sc3c2c(=N)n(Cc2ccco2)c(=O)n3CC(=O)Nc2ccccc2)CO1 | 5.3% (inactive)
CC(C)CCNc1ncnc2c1nnn2Cc1ccccc1Cl | -10.8% (inactive)
COc1cccc(C2=NOC(C(=O)N3CCN(C(=O)c4ccco4)CC3)C2)c1 (stereo not drawn) | -8.5% (inactive)

SMILES | cytotoxicity
Cc1ccc2nc3sc(C(=O)N4CCOCC4)c(N)c3cc2c1 | 2.9% (inactive)
Cc1cc(NC(=O)CSc2nnc(Cn3c(=O)sc4ccccc43)n2-c2ccccc2C)no1 | -24.2% (inactive)
O=C1Nc2ccccc2C12OCC(COc1ccc(Cl)cc1)O2 (stereo not drawn) | 30.3% (inactive)
COc1ccc(-n2nnnc2SCC(=O)NCCc2ccc(OC)c(OC)c2)cc1 | -0.4% (inactive)
CSc1nc(-c2ccco2)nn1C(=O)c1ccco1 | -12.1% (inactive)
CCCn1c(NC(=O)C2CCN(S(=O)(=O)c3cccs3)CC2)nc2ccccc21 | 8% (inactive)
CCOC(=O)N1CCN(C(=O)CSc2nnc(Cn3c(=O)sc4ccccc43)n2C)CC1 | -4.9% (inactive)
COC(=O)c1cc2occc2n1CC(=O)Nc1ccc(OC)c(OC)c1 | -0.3% (inactive)
Cc1ccc(C2CC(=O)Nc3cc4c(cc32)OCCO4)s1 (stereo not drawn) | -4.6% (inactive)
CN1CCN(C(CNS(=O)(=O)c2ccc(Cl)cc2)c2cccnc2)CC1 (stereo not drawn) | 2.1% (inactive)
Cc1cccc(OCC(=O)Nc2cc(C)ccc2O)c1 | -6% (inactive)
CCc1ccc2c(COn3nnc4ccc(S(=O)(=O)N(C)C)cc43)cc(=O)oc2c1 | 59.1% (active)
O=S(=O)(Nc1ccc2c(c1)nc1n2CCN(Cc2ccccc2)C1)c1ccccc1 | 2.6% (inactive)
O=S(=O)(c1ccc(Oc2ccc(-c3nnco3)cc2)nc1)N1CCC(Cc2ccccc2)CC1 | 62.7% (active)
CCOC(=O)N1CCN(c2cc(NCCC(=O)O)c3c4c(onc24)-c2ccccc2C3=O)CC1 | 58.8% (active)
Cc1c(C(=O)O)c2cc(O)ccc2n1-c1ccccc1 | 4.3% (inactive)
O=c1c2ccccc2[nH]c(=S)n1CCN1CCN(Cc2ccccc2)CC1 | -3.8% (inactive)
COc1ccc(C(=O)Oc2cccnc2)cc1OC | -11.9% (inactive)
O=C(O)CCN1C(=O)C(=C2CCCCCC2)SC1=S | -8.4% (inactive)
COc1cc(C)c(Br)cc1S(=O)(=O)N1CCOCC1 | -9.6% (inactive)
O=C(O)C1C2C=CC(C2)C1C(=O)NCc1ccoc1 (stereo not drawn) | -8.3% (inactive)
c1ccc2oc(NC3=NCN(CC4CCCO4)CN3)nc2c1 (stereo not drawn) | -19.3% (inactive)
N#Cc1c(NC(=O)CCN2C(=O)c3ccccc3C2=O)oc(-c2ccccc2)c1-c1ccccc1 | 18.8% (inactive)
